CapD inh: Bacillus anthracis CapD inhibitors, primary screen, biochemical, fluorescence intensity | z-score (no concentration beside the values) | hit rate 0.23% among 140,000 | CapD gamma-glutamyltranspeptidase (Bacillus anthracis Ames Ancestor) | purified CapD enzyme, fluorescence intensity read-out; stronger effect = lower value; in the data active means z-score mostly below about -2.9, no sharp cut-off; inactive means mostly above about -1.9
* marks the source's active call; other numbers are inactive results. Shown is part of a subset that was picked to be rich in hits.

SMILES	CapD inh
CCCC(CCC)C(=O)Nc1ccccc1	0.705
N=C1S/C(=C/c2ccco2)C(=O)N1c1nccs1	-4.33*
COC(CNC(=O)c1ccc(/C=C2\Sc3ccccc3N(Cc3ccc(F)cc3)C2=O)cc1)OC	-8.54*
CC1C/C(=C/c2ccco2)C(C)N(C)C1 (configuration not stated)	-5.18*
CCc1ccc(-n2c(=S)sc3c(=O)[nH]c(SCC(=O)Nc4nccs4)nc32)cc1	0.14
Cc1cc(C)c(C=C2C(=O)CCCC2=O)[nH]1	-7.59*
CCOC(=O)Oc1c(Cl)cc2oc(=O)sc2c1Br	-5.26*
N#Cc1ccc(Oc2ccc(N3C(=O)CCC3=O)cc2)cc1	-0.055
CC(C)NC(=O)c1ccccc1NS(=O)(=O)c1ccc(F)cc1	1.46
CCNc1cc(N2CCN(Cc3ccc(OC)c(OC)c3OC)CC2)c2noc3c2c1C(=O)c1ccccc1-3	-0.055
O=C1NC(=O)/C(=C\C=C\c2ccccc2)S1	0.62
CC(C)(C)OC(=O)N1CCN(C2CC(=O)N(CCc3ccccc3)C2=O)CC1 (configuration not stated)	0.23
Cc1ccc(/C=C2/SC(=S)N(CCC(=O)N3CCOCC3)C2=O)cc1	-2.58*
CCOC(=O)CSc1nc2cc(C(=O)NCc3ccccc3)ccc2c(=O)n1CCc1ccccc1	0.28
O=C(NCc1cccc([N+](=O)[O-])c1)OCCc1ccccc1Br	-0.98
S=c1[nH]nc(-c2ccccc2)n1/N=C/C=C/c1ccco1	-2.42
O=C(Nc1cnc2sccn2c1=O)c1ccccc1	-1.23
COc1ccc(NC(=O)c2cnn3c2NC(c2cccc(OC)c2)CC3C(F)(F)F)cc1 (configuration not stated)	2.89
CCc1ccc(-n2c(=S)sc3c(=O)[nH]c(SCC(=O)O)nc32)cc1	-4.3*
Cc1ccccc1C(=O)Nc1ncc(I)cc1C	0.075
O=C(N/N=C/c1ccc(Cl)cc1)c1ccc([N+](=O)[O-])cc1Cl	-0.085
O=C1NC(=S)N(c2ccccc2)C(=O)/C1=C\c1ccoc1	-5.73*
Cc1ccc(N/N=C2/CCCNC2=O)cc1	-2.66
O=C1CN(/N=C/c2ccc([N+](=O)[O-])o2)C(=O)N1	-0.945
CN1CCC(=C2c3ccccc3CC(=O)c3sccc32)CC1	-0.295
SMILES	CapD inh
COc1cccc(NC(=O)CSc2nc3ccccc3c(=O)n2CCCC(=O)NCCc2ccc(OC)c(OC)c2)c1	-0.365
O=C1NC(=S)S/C1=C\C=C\c1ccccc1	-4.03*
CCc1cc2c(=O)c(-c3ccc4c(c3)OCO4)c(C(F)(F)F)oc2c(CN(C)C)c1O	-4*
N#CC1(C#N)[C@H](C(N)=O)[C@H]1c1ccccc1	0.405
Cc1[nH]nc2nc(SCc3cc(=O)n4ccccc4n3)n(-c3ccc(Br)cc3)c(=N)c12	4.3
COC(=O)Oc1cc2oc(=O)sc2cc1Cl	-0.7
N#Cc1ccc(Oc2ccccc2)cc1C#N	-0.08
CC(C(=O)Nc1ccccc1)C(=O)Nc1ccccc1	-0.065
Cc1cc(C)n(-c2ccc(S(N)(=O)=O)cc2)n1	0.555
COc1ccccc1-n1c(CNC(=O)c2cccs2)nnc1SCC(=O)N1CCc2ccccc21	-0.625
Cc1[nH]n(-c2ccc([N+](=O)[O-])cc2)c(=O)c1C=NCc1ccc2c(c1)OCO2	-0.305
O=c1c2ccccc2c(=O)n2n1CC=CC2	0.065
O=C(Nc1ccccc1)C(C(F)(F)F)C(F)(F)F	-3.58*
O=C1CSc2ccc(S(=O)(=O)CCC(=O)N3CCCCCC3)cc2N1	-0.35
O=C1CCCC(O)=C1C1c2ccccc2OC2CCCC(=O)C21 (configuration not stated)	-0.245
COC(=O)c1cccc(-c2ccc(/C=C3\SC(=N)N(c4nccs4)C3=O)o2)c1	0.185
O=C(O)c1ccccc1-c1ccc(-c2cc(C(=O)O)c3cc(F)ccc3n2)o1	-0.85
CCc1c(C)nc(N)nc1N1NC1=S	-1.04
CC1=NN(c2ccc(C(=O)O)cc2)C(=O)C1	-0.03
N#CC(c1ccc(C(=O)c2ccccc2)cc1)c1cccs1 (configuration not stated)	-0.215
O=C(Cn1c(-c2cccs2)cc2ccccc21)NCC1CCCO1 (configuration not stated)	86.9
CCOC(=O)c1cc(-c2csc(CS(=O)(=O)Cc3cccc(C(F)(F)F)c3)n2)on1	0.25
COc1ccc(-n2c(/C=C/c3ccccc3F)nc3cc(OC)c(OC)cc3c2=O)cc1	-1.31
CC(C)C(=O)N(c1ccc2oc(=O)sc2c1)S(=O)(=O)c1cccs1	-2.96
CCCCN(CC)C(=O)c1cc2c(-c3ccc(Cl)cc3)nn(C)c2s1	0.015
SMILES	CapD inh
O=C(Cn1cnc2sc3c(c2c1=O)CCCC3)NCC(=O)N1CCN(c2ccccc2F)CC1	-0.295
O=C1OCCN1/N=C/c1ccc([N+](=O)[O-])o1	-0.03
O=C1S/C(=C/c2ccccc2Cl)C(=O)N1c1ccccc1	-0.54
CCCC(=O)Oc1ccc(N(C(=O)CCC)S(=O)(=O)c2ccccc2)cc1	-0.49
CN(C)c1ccc(/C=C2/Sc3ccccc3C2=O)cc1	-0.1
Cc1nnc(C)n1/N=C/C=C\c1ccco1	-4.41*
Cc1cc(C)nc(Nc2ccc(N)cc2)n1	-0.345
CNc1sc2c(O)cc(=O)[nH]c2c1C#N	-1.46

Source: PubChem BioAssay
